Shown are actives, neighbours in structure and some others; about 8.7% of the full set was active somewhere.
Cav3 T inh: blocks human Cav3.2 T-type calcium channel; O95180; Cav3.2-expressing cells, Fluo-4 calcium fluorescence FDSS; active compounds read low; B-score at 10 µM; 100,000 tested, 4% active; AID 449739;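 active = single-dose well whose peak fluorescence ratio is a statistical outlier from its plate by either plate-standardised score or position-corrected B-score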
PostGolgi yeast: growth inhibition of a yeast mutant, post-Golgi transport screen; post-Golgi transport phenotypic cell assay; inhibition, % at 10 µM; 98,000 tested, 0.9% active; AID 739;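 also: yeast cells grown in 1536-well plates; yeast grown about 18 h at 30C before absorbance read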
hDAT+cocaine: changed human dopamine transporter uptake under cocaine IC80. Q01959. LLC-PK1 hDAT cells, [14C]-dopamine uptake with cocaine IC80; actives deviate in either direction. B-score at 10 µM. 110,000 tested, 1.3% active. AID 449768;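 active = Z score or B-score, a plate-position-corrected score, falls beyond the plate's 99.7% confidence bounds, in either direction; inactive = both scores lie inside the 99.7% bounds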;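 also: scored against the spread of the other compound wells on the same plate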
Smad3 inh: inhibitors of human Smad3 transcription factor binding | P84022 | TR-FRET Smad3/Dy647-FoxH1 peptide binding, europium anti-His | inhibition, % at 25 µM | 88,000 tested, 0.29% active;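 active = compounds that reduce the energy-transfer binding signal between the protein and its labelled peptide by more than half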;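 also: 0% = Smad3 plus labelled peptide maximal FRET and 100% = peptide-only background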
TNAP act DEA: activators of human TNAP at intermediate phosphate acceptor; purified TNAP, CDP-star luminescence, 100 mM DEA, 30 min; active compounds read high; scale: 0 levamisole-inhibited, 1 vehicle-only enzyme; activation factor at 20 µM; 64,000 tested, under 10 active; AID 813;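 active = activation factor of at least 2 at 20 µM, relative to controls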
PostGolgi ctrl: growth of the yeast control strain, post-Golgi counter-screen; efflux-deficient yeast background strain, growth absorbance A615, 16 h; inhibition, % at 10 µM; 98,000 tested, 5% active
Active calls of the source: *; . = no result shown; ! = not active in a repeat. Rule as the data show it, unless noted: active = inhibition above about 30%; inactive = the rest.

SMILES | Cav3 T inh | PostGolgi yeast | hDAT+cocaine | Smad3 inh | TNAP act DEA | PostGolgi ctrl
O=C(c1ccccc1NS(=O)(=O)c1ccc(Br)s1)N1CCCC1 | -1.8 | -1.8 | -0.731 | 7.4 | 0.9 | 24.0
CC(C)C[C@H](NC(=O)c1[nH]cnc1C(=O)Nc1ccc(Cl)cc1)C(=O)OC(C)(C)C | 0.896 | . | -0.582 | . | . | .
O=C(Cc1c(F)cccc1Cl)Nc1cccnc1 | 0.498 | -1.1 | 0.874 | 2.0 | 0.9 | 6.9
O=c1[nH]c2ccc(Cl)cc2c(-c2ccccc2)c1N1CCN(c2ccccn2)CC1 | -0.361 | 30.6* | 0.773 | 0.5 | 0.9 | 81.7*
O=C1CC2(CON=C2c2ccc(F)cc2)C(=O)N1c1ccc(F)cc1 (configuration not stated) | 1.03 | 5.3 | -0.493 | 2.5 | 0.9 | 32.9*
CCOc1ccc(-c2nnc(-c3ccccc3)o2)cc1 | -2.87* | . | -0.436 | 0.9 | . | .
CCCCN(CCCC)CCCNC(=O)C1CC(c2ccc(C(F)(F)F)cc2)=NO1 (configuration not stated) | -1.09 | . | 0.456 | . | . | .
CN1CC(c2ccccc2)C2(SC(=S)N(Cc3ccco3)C2=O)C12C(=O)Nc1ccccc12 (configuration not stated) | -4.71* | 12.8 | 0.0675 | 1.0 | . | 29.5
Cc1cccc(-c2nnc(-c3cccc(NC(=O)Cc4cccs4)c3)o2)c1 | -3.19 | 81.4* | -0.882 | . | . | 25.7
Cc1cccc(/C(N)=N/OC(=O)N2c3ccccc3Sc3ccccc32)c1 | -4.92* | 16.9 | -0.992 | . | . | 16.9
CCOc1ccccc1CNC(=O)c1cc2occc2n1C | -2.39 | -17.3 | 0.733 | 0.3 | 0.9 | 10.6
O=C(Cc1ccc(Cl)cc1Cl)OCC(=O)c1ccc[nH]1 | -2.3 | 4.7 | -0.36 | . | . | 15.7
O=C1C2C3C=CC(C3)C2C(=O)N1/N=C/c1cc(Br)cc([N+](=O)[O-])c1O (configuration not stated) | -2.54 | -1.6 | -2.79* | . | . | 3.9
CC(C)(C)c1cc(C(F)(F)F)nc(SCCCNC(=O)c2ccco2)n1 | -4.63* | -2.0 | 0.203 | 8.6 | 0.9 | 8.7
Cc1ccc(-c2nn(CC(=O)N(C)C)c(=O)c3ccccc23)cc1S(=O)(=O)N(C)C | -0.762 | -2.6 | -0.184 | 15.7 | . | 14.3
Cc1ccc2cccc(Oc3cnccn3)c2n1 | 0.409 | -21.0 | -1.89* | -1.4 | 0.9 | 14.8
Cc1cccc(NC(=O)c2ccc(S(=O)(=O)N(C)C)cc2)c1 | 0.109 | 6.4 | 3.06* | -0.3 | 1 | -2.8
COCCCNC(=O)C(C#N)c1nc2ccccc2nc1N1CCN(Cc2ccccc2)CC1 (configuration not stated) | -8.99* | 5.3 | 2.39 | 8.3 | 0.8 | 16.4
CCC(C)n1c(S(=O)(=O)O)nc2ccccc21 (configuration not stated) | 0.847 | -6.2 | -1.7 | -3.1 | . | 0.7
COc1cc(C(=O)Oc2ccccc2)ccc1OCc1c(C)noc1C | -0.00953 | 9.3 | -0.134 | -1.7 | 0.9 | 1.9
Cc1nc(CS(=O)(=O)c2ccccc2)cc(N2CCOCC2)n1 | -0.361 | 9.4 | -1.12 | . | . | 2.4
O=C(NCCCNCc1ccccc1)c1ccccn1 | 0.555 | 4.8 | -1.69 | -15.1 | 1 | 36.1*
COC(=O)CSc1nnc2n(C3CCCCC3)c(=O)c3c4c(sc3n12)CCCC4 | -3.86* | 4.8 | -0.00787 | . | 0.9 | 21.4
CCN(CC)S(=O)(=O)c1ccc(C(=O)OCC(=O)c2ccc3c(c2)NC(=O)CO3)cc1 | 0.682 | 13.2 | -0.645 | . | . | -0.1
CC(C)Cn1c(SCC(=O)c2ccc(Cl)s2)nnc1-c1ccco1 | -5.6* | 2.4 | 0.835 | 7.3 | 0.9 | 15.3
SMILES | Cav3 T inh | PostGolgi yeast | hDAT+cocaine | Smad3 inh | TNAP act DEA | PostGolgi ctrl
CCCC(c1nnnn1Cc1cccs1)N1CCN(c2ccc(OC)cc2)CC1 (configuration not stated) | -1.9 | 7.2 | -0.334 | -6.3 | 0.8 | 8.0
CCN(CC)CCNC(=O)c1c(O)c2cccc3c2n(c1=O)CCC3 | 0.331 | 0.2 | 0.181 | 1.3 | 1.1 | 2.5
O=C(Oc1ccc2[nH]cc(CCN3C(=O)c4ccccc4C3=O)c2c1)c1ccco1 | -1.94 | 11.4 | 2.1 | -3.7 | 0.9 | 9.8
O=C(CN1CCOCC1)Nc1cccc(Br)c1 | -0.158 | -3.8 | 0.0166 | 1.4 | 1.1 | 30.8*
Cc1ccc(C(=O)NCc2occc2C(=O)O)o1 | -0.511 | 34.1* | -0.0282 | . | 1 | -2.6
Cc1sc(NC(=O)c2ccco2)c(C(c2ccncc2)N2CCOCC2)c1C (configuration not stated) | 0.94 | -3.5 | 0.945 | 2.1 | 1 | 33.3*
Cc1cc(C)n(-c2nc3c(c(=O)[nH]c(=O)n3C)n2CC(O)COc2ccc(Cl)cc2Cl)n1 (configuration not stated) | 0.426 | . | -0.603 | 1.4 | . | .
COc1ccc(C2CC(c3ccc(Cl)c(Cl)c3)Nc3nc(N)nn32)cc1 (configuration not stated) | -0.502 | 1.3 | 0.436 | 10.9 | 1 | 36.3*
CCOC(=O)c1sc2nc3n(c(=O)c2c1C)CCCCC3 | -0.122 | -5.0 | 0.501 | -10.5 | 0.9 | 30.3*
